Experimental findings from PubChem BioAssay AID720523 (National Center for Advancing Translational Sciences (NCATS), 2013) are described below.

The whole screen tested about 1,400 compounds, of which about 25 (2%) were called active. Another 19% or so got no clear call; they are omitted. Calls come from the whole dose curve; as a rule, active = well fitted inhibition curve with a large enough effect; inconclusive = small, poorly fitted or top-dose-only effect; inactive = flat fitted curve, though single readings scatter. Only a sample is shown.
% is set by controls: 0 for no effect and ±100 for the full control effect.

This assay can be described thus: Nrf2 qHTS screen for inhibitors: A549 ARE-Fluc Cytotoxicity Counterscreen for Hit Validation. Conditions: A549 ARE-Fluc cells; series mostly up to 46.1 µM; activity change, negative = cytotoxicity: at the top concentration. From the text:
Nrf2 is a transcription factor that maintains cellular redox homoestasis and protects cells from xenobiotics. Nrf2 binds to the antioxidant response element (ARE) to induce gene expression of a broad spectrum of genes that encode for antioxidants. […] Finding a small molecule that act as an inhibitor of Nrf2 function would represent a novel therapeutic target that could lead to improvement in survival of patients undergoing chemo- and/or radio- therapy.
In collaboration with the Biswal laboratory, a cell based, luminescence assay (BugLite) was developed to detect the Nrf2 activity using the A549 ARE_Fluc cells (AID 504648). This assay was coupled with a fluorescence based (CellTiter Fluor) cytotoxicity assay to identify and exclude toxic compounds. This coupled assay was used to evaluate selected compounds for hit validation. The data herein is the result of the CellTiter Fluor assay where decrease in fluorescence signal = cytotoxicity. Inactivity is the desired outcome for this assay.
NIH Chemical Genomics Center [NCGC]
NIH Molecular Libraries Probe Centers Network [MLPCN]
Assay Submitter (PI): Shyam Biswal, Johns Hopkins University
[1] Shibata T., et al., Genetic alteration of Keap1 confers constitutive Nrf2 activation and resistance to chemotherapy in gallbladder cancer. Gastroenterology, 2008.
[2] Sjoblom T., et al., The consensus coding sequences of human breast and colorectal cancers. Science, 2006.
Five uL of cell suspension was dispensed into 1536-well white TC-treated plate using the Kalypsys dispenser to achieve a density of 5000 cells/well in all columns except column 1. The plates were incubated at 37deg C at 5% CO2 for 2 hours before 23 nL of compounds were added with the Kalypsys pin tool equipped with a 1,536-pin array. The control compounds Budesonide and Staurosporine were added at a concentration of 2mM. Budesonide was also added as a 1:10 titration, starting at 200uM, to achieve the dose-response control signal. The plates were incubated for 18-24 hour at 37deg C, 5% CO2 followed by a 5ul addition of 5% FBS OPTI-MEM growing media in column 1 as negative control. One microliter of 5x CellTiter Fluor (Promega) was added to each well and the assay plates were incubated at 37deg C, 5% CO2 for 30 minutes. The fluorescence signal was read using the PerkinElmer ViewLux plate reader (Ex = 405 nm /Em = 525 nm) for a 3 second exposure. After the signal was taken, 3 uL of 3x BugLite was dispensed into all wells. The plates were then incubated at room temperature for 15 minutes. A second ViewLux read (40 sec exposure) was performed to detect the luminescence signal. Cytotoxicity was assessed through the first fluorescent read while biochemical activity against Nrf2 was measured in the luminescent read. The data was normalized to the positive and negative controls.
Consider `CCC(C)N1C(=O)S/C(=C/c2ccc(Sc3nc4ccccc4[nH]3)o2)C1=O` (stereo unspecified), for which the “activity change, negative = cytotoxicity” value was -29.1% (inactive).

`CC(C)(C)c1ccc(Oc2ccc(N)cc2)cc1`: the “activity change, negative = cytotoxicity” value is -24% (inactive).

In the case of `CCOc1ccc(S(=O)(=O)N2CCCCC2)cc1NC(=O)CN1CCCC1c1cccs1` (stereo unspecified), the “activity change, negative = cytotoxicity” value was -3.35% (inactive).

Regarding `O/N=C(\C[n+]1ccccc1)c1ccc(Br)cc1`, the “activity change, negative = cytotoxicity” value was -11.6% (inactive).

As to `COc1ccc(C(=O)C[n+]2ccc(N)c(C)c2C)cc1`, the “activity change, negative = cytotoxicity” value is -28.1% (inactive).

Take `Cc1csc[n+]1CCC1CCCCC1`: the “activity change, negative = cytotoxicity” value is -0.656% (inactive).

`CCCCNc1nc2c(c(=O)n(C)c(=O)n2C)n1Cc1cccc(OC)c1`: the “activity change, negative = cytotoxicity” value is -14.8% (inactive).

Regarding `COc1cccc(-c2nc(CS(=O)(=O)CC(=O)N3CCN(c4cc(C)ccc4C)CC3)c(C)o2)c1`, the “activity change, negative = cytotoxicity” value was -29.3% (inactive).

Consider `CC(C)Cn1c(N)c(C(=O)COC(=O)CN2C(=O)C3CC=CCC3C2=O)c(=O)n(C)c1=O` (stereo unspecified), for which the “activity change, negative = cytotoxicity” value is -2.49% (inactive).

On to `O=C1C=C(c2ccnc3cc(Cl)ccc23)C[C@@H](c2ccc3c(c2)OCO3)C1`, for which the “activity change, negative = cytotoxicity” value was -4.05% (inactive).

Consider `CN(Cc1cccnc1)C(=O)c1cc(COc2ccc3ncccc3c2)on1`, for which the “activity change, negative = cytotoxicity” value was -6.55% (inactive).

As to `Cc1ccc(NS(=O)(=O)c2cccs2)cc1S(=O)(=O)N1CCCCCC1`, the “activity change, negative = cytotoxicity” value was -5.52% (inactive).

On to `CC(=O)OC(C)C[N+](C)(C)C` (stereo unspecified), for which the “activity change, negative = cytotoxicity” value is -23.7% (inactive).

Turning to `Cn1nccc1C(=O)NC1CCCc2c1cnn2-c1ccc(F)cc1F` (stereo unspecified), the “activity change, negative = cytotoxicity” value was 0.272% (inactive).

On to `COCCn1c(SCC(=O)Nc2ccccc2F)nc2c(c1=O)SCC2`, for which the “activity change, negative = cytotoxicity” value was 0.723% (inactive).

For `CC(=O)N1c2ccc(S(=O)(=O)N3CCCC(C(=O)Nc4cccc(Cl)c4)C3)cc2CC1C` (stereo unspecified), the “activity change, negative = cytotoxicity” value is -14.6% (inactive).

For `CC1CCCN(S(=O)(=O)c2ccc(C(=O)Nc3nnc(-c4ccncc4)o3)cc2)C1` (stereo unspecified), the “activity change, negative = cytotoxicity” value is -25.8% (inactive).

As to `CC(=O)N1CCCc2cc(S(=O)(=O)N3CCCC(C(=O)N4CCN(c5cccc(Cl)c5)CC4)C3)ccc21` (stereo unspecified), the “activity change, negative = cytotoxicity” value is -11% (inactive).

Turning to `O=C(CN1C(=O)c2ccccc2S1(=O)=O)N1CCc2ccccc21`, the “activity change, negative = cytotoxicity” value was -2.66% (inactive).

`CC1(C)O[C@@H]2CC3C4C[C@H](F)C5=CC(=O)C=CC5(C)C4C(O)CC3(C)[C@]2(C(=O)CO)O1` (stereo partly specified): the “activity change, negative = cytotoxicity” value is -14.4% (inactive).

With `Cc1ccc(NC(=O)C2CC(=O)N(c3ccc4c(c3)OCCO4)C2)cc1S(=O)(=O)N1CCCCCC1` (stereo unspecified), the “activity change, negative = cytotoxicity” value is -20.8% (inactive).

Take `C=CCC1(CC=C)CCCN1C(=O)c1cc(COc2ccc(-n3cncn3)cc2)on1`: the “activity change, negative = cytotoxicity” value is -4.31% (inactive).

`COc1ccc(CC(=O)Nc2nc(-c3ccc(F)c(F)c3)cs2)cc1OC`: the “activity change, negative = cytotoxicity” value was -8.52% (inactive).

Take `CC(C)(C)n1ncc2c(=O)n(Cc3ccc(C(=O)c4ccccc4)cc3)cnc21`: the “activity change, negative = cytotoxicity” value was -5.96% (inactive).

Consider `Brc1c(CSc2nncc3ccccc23)nc2ccccn12`, for which the “activity change, negative = cytotoxicity” value is -11.6% (inactive).

For `CCC(C)(C)c1ccc(Oc2ccc(NC(=O)COC(=O)C3=COCCO3)cc2)cc1`, the “activity change, negative = cytotoxicity” value is -17.9% (inactive).

As for `OCCCNc1nccc(-c2cc(Nc3cccc(Cl)c3)ncn2)n1`, the “activity change, negative = cytotoxicity” value was -25.5% (inactive).

As for `CC(=O)N1c2ccc(S(=O)(=O)N3CCCC(C(=O)NCc4ccc(Cl)cc4)C3)cc2CC1C` (stereo unspecified), the “activity change, negative = cytotoxicity” value is -5.54% (inactive).

With `Cc1cc(C)c(-c2csc(NC(=O)CCCc3nc4ccccc4c(=O)[nH]3)n2)c(C)c1`, the “activity change, negative = cytotoxicity” value was -24.1% (inactive).

As to `COc1ccc(CCNC(=O)c2ccc(CS(=O)(=O)c3ccc(Br)cc3)o2)cc1OC`, the “activity change, negative = cytotoxicity” value was -1.61% (inactive).

For `Cc1cccc(N2CCN(C(=O)CCS(=O)(=O)c3ccc4c(c3)NC(=O)C(C)S4)CC2)c1C` (stereo unspecified), the “activity change, negative = cytotoxicity” value was -21.8% (inactive).

Consider `O=C(OCCOc1ccccc1Cl)c1cc(S(=O)(=O)N2CCCCC2)ccc1N1CCOCC1`, for which the “activity change, negative = cytotoxicity” value is -6.85% (inactive).

For the molecule `Cc1nc(N2CCOCC2)c2c(C)c(C(=O)Nc3ccc(C(F)(F)F)cc3)sc2n1`, the “activity change, negative = cytotoxicity” value is -23.1% (inactive).

`Cc1ccc(S(=O)(=O)N2C[C@@H]3CCCC[C@@H]3[C@@H](C)[C@H]2c2cn(Cc3ccccc3)c3ccc(F)cc23)cc1`: the “activity change, negative = cytotoxicity” value is -6.88% (inactive).

Turning to `Cc1ccc(S(=O)(=O)N2CCN(c3ncnc4ccccc34)CC2)cc1`, the molecule was called inactive.

Take `COc1ccc(OC)c(Cc2cnc3nc(N)nc(N)c3c2C)c1`: the “activity change, negative = cytotoxicity” value was -13.1% (inactive).

As for `O=C(Nc1ccncc1)c1c(F)cccc1F`, the “activity change, negative = cytotoxicity” value is -5.15% (inactive).

Take `O=C(Nc1ccc(Br)cn1)C1CCN(S(=O)(=O)c2cccs2)CC1`: the “activity change, negative = cytotoxicity” value was -0.549% (inactive).

As to `O=C(CCC(=O)N1CCN(S(=O)(=O)c2ccc(Cl)cc2)CC1)NCc1cccc(C(F)(F)F)c1`, the “activity change, negative = cytotoxicity” value is -20.4% (inactive).

With `Cc1cc(C(=O)NC2CCCc3c2cnn3-c2cccc(C)c2C)c(C)o1` (stereo unspecified), the “activity change, negative = cytotoxicity” value is -15.6% (inactive).

`CCOC(=O)c1cnc(-n2nc(C)cc2C)nc1NNc1cc(C)nc(-c2ccccc2)n1`: the “activity change, negative = cytotoxicity” value is -16.4% (inactive).

For `COc1ccc(N2CCN(C(=O)CSCc3nc(-c4ccccc4Cl)oc3C)CC2)cc1`, the “activity change, negative = cytotoxicity” value was -16.2% (inactive).

On to `CCCOc1ccc(Cc2c(Cl)nc(SC)nc2NC)cc1`, for which the “activity change, negative = cytotoxicity” value was 7.6% (inactive).

As to `O=c1[nH]c(SCc2cccc(F)c2)nc2ccccc12`, the “activity change, negative = cytotoxicity” value is 7.99% (inactive).

Take `O=C(CSc1nnc2c(n1)[nH]c1ccccc12)NC1CCCCC1`: the “activity change, negative = cytotoxicity” value is -1.2% (inactive).

In the case of `CCCN(c1ccc(C(C)C)cc1)S(=O)(=O)c1c(C)[nH]c(=O)[nH]c1=O`, the “activity change, negative = cytotoxicity” value was -10.9% (inactive).

Turning to `CC1CCN(S(=O)(=O)c2ccc(NC(=O)C3CC(=O)N(c4ccccc4)C3)cc2)CC1` (stereo unspecified), the “activity change, negative = cytotoxicity” value is -2.32% (inactive).

As to `CCCOc1ccc(C(=O)Nc2ccc3oc(-c4cccc(Cl)c4Cl)nc3c2)cc1`, the “activity change, negative = cytotoxicity” value was 0.327% (inactive).

Take `c1ccc(C(=NNc2nc3ccccc3s2)c2ccccn2)cc1`: the “activity change, negative = cytotoxicity” value was -27.2% (inactive).

In the case of `CCNS(=O)(=O)c1ccc(CCC(=O)N2CCN(c3cc(Cl)ccc3C)CC2)cc1`, the “activity change, negative = cytotoxicity” value is -12.7% (inactive).

Consider `Cc1c(Cl)cccc1NC(=O)Cn1cc(C(=O)c2cccs2)c2ccccc21`, for which the “activity change, negative = cytotoxicity” value was -25.4% (inactive).
